# Values joined by “and” are separate entries in the source; they are usually repeats but may differ in a detail not shown here. Equal entries are not always repeated. Records with an inconclusive call do not appear. Entries that show only a call come without a potency. Where a structure was tested more than once in an assay, its records may differ in their call. Active and inactive are the calls of the source. Unless noted, calls come from the whole dose curve.
# Experiments:
# [1] = Nuclear factor erythroid 2-related factor 2/antioxidant responsive element (Nrf2/ARE) small molecule agonists: qHTS cell viability counter screen in human keratinocytes (AID 1919968; active = well fitted curve in the direction sought with a large enough effect in the repeat runs; an effect the other way counts as inactive or inconclusive; note: nearly all actives have a fitted effect of over 55% in size)
# Procedure, shortened: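 Stably transfected HaCaT (KeratinoSens), 1,500/well. Test agents in DMSO were applied for 23 h, 37 C/5% CO2. CellTiter-Fluor was incubated 1 h before the fluorescence read.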
# [2] = Nuclear factor erythroid 2-related factor 2/antioxidant responsive element (Nrf2/ARE) small molecule agonists: luciferase reporter gene qHTS assay in human keratinocytes (AID 1919969); note: nearly all actives have a fitted effect of over 35% in size; note: potency is the fitted concentration of half-maximal effect
# [3] = molecular target: Gonadotropin-releasing hormone receptor (Homo sapiens) (UniProt P30968); experiment: Human gonadotropin-releasing hormone receptor (GnRHR) small molecule agonists, calcium flux assay in GnRHR-HEK293 cells (AID 1920063); note: nearly all actives have a fitted effect of over 35% in size
# Sequence of Gonadotropin-releasing hormone receptor (Homo sapiens) (P30968 whole entry, looked up): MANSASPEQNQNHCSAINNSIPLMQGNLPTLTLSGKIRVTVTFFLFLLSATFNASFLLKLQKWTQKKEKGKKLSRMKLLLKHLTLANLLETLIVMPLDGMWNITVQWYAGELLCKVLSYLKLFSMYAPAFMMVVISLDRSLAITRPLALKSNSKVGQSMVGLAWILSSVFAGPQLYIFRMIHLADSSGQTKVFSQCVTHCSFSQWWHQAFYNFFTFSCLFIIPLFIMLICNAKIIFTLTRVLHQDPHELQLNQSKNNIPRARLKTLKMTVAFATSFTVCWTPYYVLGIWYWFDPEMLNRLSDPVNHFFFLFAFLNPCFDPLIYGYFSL
# Procedure, shortened: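 Stable human GnRHR HEK293 line. 18 h plating, then calcium dye for 1 h at 37 C. Agonist-mode compound addition from DMSO stocks; fluorescence monitored 3 min.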
# [4] = molecular target: KiSS-1 receptor (Homo sapiens) (UniProt Q969F8); experiment: Human kisspeptin (KISS1R) small molecule agonists, calcium flux assay in KISS1R-HEK293 cells (AID 1920064; active = well fitted curve in the direction sought with a large enough effect in the repeat runs; an effect the other way counts as inactive or inconclusive)
# Sequence of KiSS-1 receptor (Homo sapiens) (Q969F8 whole entry, looked up): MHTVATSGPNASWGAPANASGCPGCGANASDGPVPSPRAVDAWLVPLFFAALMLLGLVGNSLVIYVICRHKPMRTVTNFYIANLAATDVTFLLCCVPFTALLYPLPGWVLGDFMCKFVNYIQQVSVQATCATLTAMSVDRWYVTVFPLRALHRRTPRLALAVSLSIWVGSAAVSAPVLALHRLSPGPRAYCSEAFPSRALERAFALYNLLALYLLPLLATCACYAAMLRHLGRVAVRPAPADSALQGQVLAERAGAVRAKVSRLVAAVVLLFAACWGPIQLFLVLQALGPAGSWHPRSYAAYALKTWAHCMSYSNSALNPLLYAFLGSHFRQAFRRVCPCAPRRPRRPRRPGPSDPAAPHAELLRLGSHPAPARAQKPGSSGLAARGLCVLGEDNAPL
# Procedure, shortened: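 After overnight (18 h) culture at 37 C/5% CO2, human KISS1R-HEK293 cells received calcium dye for 1 h, then test compound; emission at 540 nm (excitation 480 nm) was tracked for 3 min.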
# [5] = G protein-coupled receptor (GPCR) small molecule agonists, calcium flux assay: HEK293 wild type cell line counter screen (AID 1920065)
# Procedure, shortened: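 Following 18 h incubation at 37 C/5% CO2, plates got calcium dye for 1 h; compounds, ATP or DMSO were then pinned in and fluorescence followed kinetically (480/540 nm).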
# [6] = p53 small molecule agonists, cell-based qHTS assay with human liver microsomes (AID 1963577);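 note: p53 response element beta-lactamase reporter cells with liver microsomes plus NADPH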
# Procedure, shortened: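 p53RE-bla cells; 5 h settle, 37 C/5% CO2; cpd + HLM 0.5 mg/mL + NADPH 0.5 mg/mL (final); 16 h 37 C; LiveBLAzer 2 h RT dark; fluorescence readout.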
# [7] = p53 small molecule agonists, cell-based qHTS assay with rat liver microsomes (AID 1963578)
# Procedure, shortened: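 Rat liver microsome activation: microsomes 0.5 mg/mL, NADPH 0.5 mg/mL final; p53RE-bla cells, 16 h 37 C; LiveBLAzer readout, 2 h RT dark.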
# [8] = p53 small molecule agonists, cell-based qHTS assay with human liver microsomes: qHTS cell viability counter screen (AID 1963579); note: nearly all actives have a fitted effect of over 45% in size
# Procedure, shortened: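 Luminescent CellTiter-Glo read-out, 30 min at room temperature, gauged cytotoxicity in p53RE-bla cells exposed 16 h at 37 C to DMSO-dissolved compounds with metabolic activation by human liver microsomes and NADPH, each 0.5 mg/mL final.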
# [9] = p53 small molecule agonists, cell-based qHTS assay with rat liver microsomes: qHTS cell viability counter screen (AID 1963580); note: nearly all actives have a fitted effect of over 45% in size
# Procedure, shortened: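 Counter screen for cytotoxicity under metabolic activation: rat liver microsomes and NADPH, 0.5 mg/mL final each, added with compounds to p53RE-bla HCT-116 cells; 16 h at 37 C, then ATP luminescence read.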
# [10] = p53 small molecule agonists, cell-based qHTS assay: qHTS cell viability counter screen (AID 1963581); note: nearly all actives have a fitted effect of over 45% in size
# Procedure, shortened: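 qHTS counter screen: 16 h compound exposure at 37 C of p53RE-bla HCT-116 cells (4,000 per well, seeded 5 h prior), cell viability by ATP luminescence.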
# [11] = p53 small molecule agonists, cell-based qHTS assay (AID 1963582; active = well fitted activation curve with a large enough effect in the signal ratio in the repeat runs, not every such curve was filed as active; the % refers to the signal ratio)
# Procedure, shortened: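 Measured: fluorescence from cleaved LiveBLAzer substrate. System: p53RE-bla cells, 16 h compound treatment at 37 C, 2 h substrate step at room temperature.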
# [12] = molecular target: 5-hydroxytryptamine receptor 2A (Homo sapiens) (UniProt P28223); experiment: 5-hydroxytryptamine receptor 2A (HTR2A) small molecule antagonists, cell-based qHTS assay (AID 1963586); note: nearly all actives have a fitted effect of over 45% in size
# Sequence of 5-hydroxytryptamine receptor 2A (Homo sapiens) (P28223 whole entry, looked up): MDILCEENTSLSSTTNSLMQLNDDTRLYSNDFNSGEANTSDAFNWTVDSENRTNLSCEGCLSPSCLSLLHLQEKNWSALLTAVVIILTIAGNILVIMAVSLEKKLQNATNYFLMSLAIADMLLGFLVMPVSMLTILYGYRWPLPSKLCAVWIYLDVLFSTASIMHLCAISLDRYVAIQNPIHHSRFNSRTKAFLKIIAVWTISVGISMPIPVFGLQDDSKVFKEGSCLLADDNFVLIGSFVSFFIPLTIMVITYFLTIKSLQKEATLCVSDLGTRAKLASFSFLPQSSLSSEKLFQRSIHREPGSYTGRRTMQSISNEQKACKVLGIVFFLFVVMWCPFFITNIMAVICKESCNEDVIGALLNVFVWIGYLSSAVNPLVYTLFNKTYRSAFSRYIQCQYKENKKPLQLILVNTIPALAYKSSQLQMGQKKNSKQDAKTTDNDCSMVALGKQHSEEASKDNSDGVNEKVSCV
# Procedure, shortened: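 CHO cells stably expressing human HTR2A were plated for 18 h at 37 C, then loaded with calcium dye for 1 h. Compounds were preincubated 5 min at room temperature before DOI (4 nM solution) was added. Kinetic fluorescence was read for 3 min.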
# [13] = molecular target: 5-hydroxytryptamine receptor 2A (Homo sapiens) (UniProt P28223); experiment: 5-hydroxytryptamine receptor 2A (HTR2A) small molecule agonists, cell-based qHTS assay (AID 1963587); note: nearly all actives have a fitted effect of over 30% in size
# Procedure, shortened: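 HTR2A-CHO cells, plated 18 h at 37 C/5% CO2, dye-loaded 1 h at 37 C; compounds in DMSO added by pin tool (agonist mode). Intracellular calcium flux read as kinetic fluorescence on FDSS over 2 min at 1 s intervals.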
# [14] = molecular target: Muscarinic acetylcholine receptor M1 (Homo sapiens) (UniProt P11229); experiment: Cholinergic receptor muscarinic 1 (CHRM1) small molecule antagonists, cell-based qHTS assay (AID 1963588); note: nearly all actives have a fitted effect of over 40% in size
# Sequence of Muscarinic acetylcholine receptor M1 (Homo sapiens) (P11229 whole entry, looked up): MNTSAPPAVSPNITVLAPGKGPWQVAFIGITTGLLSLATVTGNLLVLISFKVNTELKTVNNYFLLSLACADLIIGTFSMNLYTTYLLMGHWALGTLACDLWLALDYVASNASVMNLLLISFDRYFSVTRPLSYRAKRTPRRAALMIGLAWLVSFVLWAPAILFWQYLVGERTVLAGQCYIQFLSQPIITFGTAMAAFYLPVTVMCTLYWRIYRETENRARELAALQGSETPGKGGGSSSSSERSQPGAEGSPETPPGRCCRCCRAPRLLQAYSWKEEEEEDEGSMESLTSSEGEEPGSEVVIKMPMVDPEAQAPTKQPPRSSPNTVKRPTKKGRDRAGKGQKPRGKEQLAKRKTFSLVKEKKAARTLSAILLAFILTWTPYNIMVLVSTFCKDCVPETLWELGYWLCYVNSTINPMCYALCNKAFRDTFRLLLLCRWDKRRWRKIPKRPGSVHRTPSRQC
# Procedure, shortened: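 Compounds were tested at 15 concentrations in three independent runs. Dye-loaded CHRM1-CHO cells were exposed 5 min at room temperature before stimulation by acetylcholine added at 50nM. Intracellular calcium was read kinetically on FDSS for 3 min.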
# [15] = molecular target: Muscarinic acetylcholine receptor M1 (Homo sapiens) (UniProt P11229); experiment: Cholinergic receptor muscarinic 1 (CHRM1) small molecule agonists, cell-based qHTS assay (AID 1963589); note: nearly all actives have a fitted effect of over 35% in size
# Procedure, shortened: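 Kinetic fluorescence (1 s intervals) of calcium-sensitive dye in human M1 CHO cells after compound addition; cells pre-incubated 18 h at 37 C/5% CO2 and dye-loaded 1 h.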
# [16] = cAMP Responsive Elements (CRE) small molecule agonists, cell-based qHTS assay (AID 1963590)
# Procedure, shortened: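 Test agents in DMSO were incubated 3 h at 37 C/5% CO2 with CRE-bla HEK 293T cells seeded 18 h earlier; LiveBLAzer B/G FRET substrate was added and read after 2 h at room temperature.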
# [17] = molecular target: Beta-2 adrenergic receptor (Homo sapiens) (UniProt P07550); experiment: Adrenergic beta2 receptor (ADRB2) small molecule antagonists, cell-based qHTS assay (AID 1963592); note: series mostly up to about 92 µM; nearly all actives have a fitted effect of over 50% in size
# Sequence of Beta-2 adrenergic receptor (Homo sapiens) (P07550 whole entry, looked up): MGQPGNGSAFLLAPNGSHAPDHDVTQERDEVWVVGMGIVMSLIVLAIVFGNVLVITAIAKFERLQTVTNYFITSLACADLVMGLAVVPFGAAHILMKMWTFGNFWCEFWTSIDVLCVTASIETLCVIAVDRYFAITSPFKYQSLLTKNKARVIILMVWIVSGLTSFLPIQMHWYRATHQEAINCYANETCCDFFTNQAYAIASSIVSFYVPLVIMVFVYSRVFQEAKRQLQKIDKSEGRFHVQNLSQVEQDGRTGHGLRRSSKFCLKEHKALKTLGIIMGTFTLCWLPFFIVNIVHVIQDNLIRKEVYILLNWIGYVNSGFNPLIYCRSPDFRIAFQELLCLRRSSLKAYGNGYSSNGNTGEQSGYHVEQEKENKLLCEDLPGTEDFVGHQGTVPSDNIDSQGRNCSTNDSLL
# Procedure, shortened: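 Assay format: CHO-ADRB2 cells, 18-20hr seeding at 37C/5% CO2, then compound plus 1nM isoproterenol agonist mix for 0.5hr RT. Homogeneous time-resolved fluorescence cAMP detection after 1hr, expressed as 665/615 nm ratio.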
# [18] = molecular target: D(2) dopamine receptor (Homo sapiens) (UniProt P14416); experiment: Dopamine D2 receptor (DRD2) small molecule agonists, cell-based qHTS assay (AID 1963594); note: nearly all actives have a fitted effect of over 35% in size; note: potency is the fitted concentration of half-maximal effect
# Sequence of D(2) dopamine receptor (Homo sapiens) (P14416 whole entry, looked up): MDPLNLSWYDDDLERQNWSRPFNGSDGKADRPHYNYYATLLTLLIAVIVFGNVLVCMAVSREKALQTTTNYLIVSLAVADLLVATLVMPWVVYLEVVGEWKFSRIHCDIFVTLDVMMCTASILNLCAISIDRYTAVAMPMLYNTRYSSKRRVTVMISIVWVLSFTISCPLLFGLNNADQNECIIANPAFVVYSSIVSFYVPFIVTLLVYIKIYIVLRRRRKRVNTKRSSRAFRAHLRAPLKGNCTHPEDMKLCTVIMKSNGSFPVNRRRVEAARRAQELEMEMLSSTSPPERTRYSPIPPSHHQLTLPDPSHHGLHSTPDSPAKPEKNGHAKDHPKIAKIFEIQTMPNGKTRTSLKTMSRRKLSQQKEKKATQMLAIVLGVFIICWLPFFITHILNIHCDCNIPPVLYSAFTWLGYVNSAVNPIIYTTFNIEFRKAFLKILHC
# Procedure, shortened: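 HEK293 cells stably expressing DRD2 were cultured 24 h at 37 C, then given Ro20-1724 (0.1 mM final) and compounds for 10 min at room temperature. NKH477 (200nM) was then added for 30 min. cAMP was read by HTRF.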
# [19] = molecular target: D(2) dopamine receptor (Homo sapiens) (UniProt P14416); experiment: Dopamine D2 receptor (DRD2) small molecule antagonists, cell-based qHTS assay (AID 1963595; active = well fitted inhibition curve with a large enough effect in the signal ratio in the repeat runs, with a control signal flat; the % refers to the signal ratio)
# Procedure, shortened: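 Human DRD2 antagonist qHTS measuring cAMP by HTRF. The cells are exposed to compound for 10 min, then to NKH477 (200 nM) and quinpirole (12 nM) for 30 min at RT, with Ro20-1724 (0.1 mM) present throughout.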
# [20] = cAMP Responsive Elements (CRE) small molecule antagonists, cell-based qHTS assay (AID 1963591; active = well fitted inhibition curve with a large enough effect in the signal ratio in the repeat runs, not every such curve was filed as active; the % refers to the signal ratio)
# Procedure, shortened: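 Reporter line CRE-bla HEK 293T in dialyzed-FBS DMEM; cells preincubated 18 h, treated 3 h with compound plus NKH477 (0.25 uM final); LiveBLAzer FRET, 2 h RT.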
Compound,Potency [1],Potency [2],Potency [3],Potency [4],Potency [5],Potency [6],Potency [7],Potency [8],Potency [9],Potency [10],Potency [11],Potency [12],Potency [13],Potency [14],Potency [15],Potency [16],Potency [17],Potency [18],Potency [19],Potency [20]
CCc1cccc(C)c1N,inactive,inactive,inactive,inactive,inactive,inactive,inactive,inactive,inactive,inactive,inactive,inactive,inactive,inactive,inactive,inactive,inactive,inactive,inactive,–
C=CCCCCCCCCC(=O)O,inactive,inactive,inactive,inactive,inactive,inactive,inactive,inactive,inactive,inactive,inactive,inactive,inactive,inactive,inactive,–,inactive,inactive,inactive,inactive
c1ccc2cc3ccccc3cc2c1,inactive,inactive,inactive,inactive,inactive,inactive,inactive,inactive,inactive,inactive,inactive,inactive,inactive,inactive,inactive,inactive,inactive,inactive,inactive,–
CC(C)[N+](C)(CCOC(=O)C1c2ccccc2Oc2ccccc21)C(C)C,inactive,inactive,inactive,inactive,inactive,inactive,inactive,inactive,inactive,inactive,inactive,inactive,inactive,inactive,inactive,inactive,inactive,inactive,inactive,inactive
COc1cc(C=O)ccc1O,inactive,inactive,inactive,inactive,inactive,inactive,inactive,inactive,inactive,inactive,inactive,inactive,inactive,inactive,inactive,inactive,–,inactive,inactive,inactive
CN(C)CCOC(=O)COc1ccc(Cl)cc1,inactive,inactive,inactive,inactive,inactive,inactive,inactive,inactive,inactive,inactive,inactive,inactive,inactive,inactive,inactive,–,inactive,inactive,inactive,inactive
OC[C@]1(O)OC[C@@H](O)[C@H](O)[C@@H]1O,inactive,inactive,inactive,inactive,inactive,inactive,inactive,inactive,inactive,inactive,inactive,inactive,inactive,inactive,inactive,inactive,inactive,inactive,inactive,–
COCCOCCOCCO,inactive,inactive,inactive,inactive,inactive,inactive,inactive,inactive,inactive,inactive,inactive,inactive,inactive,inactive,inactive,inactive,inactive,inactive,inactive,–
CN(C)CCOCCN(C)C,inactive,inactive,inactive,inactive,inactive,inactive,inactive,inactive,inactive,inactive,inactive,inactive,inactive,inactive,inactive,–,inactive,inactive,inactive,inactive
Cc1cccc(O)c1C,inactive,inactive,inactive,inactive,inactive,inactive,inactive,inactive,inactive,inactive,inactive,inactive,inactive,inactive,inactive,–,–,inactive,inactive,inactive
COc1ccc(O)cc1,inactive,inactive,inactive,inactive,inactive,inactive,inactive,inactive,inactive,inactive,inactive,inactive,inactive,inactive,inactive,inactive,inactive,inactive,inactive,–
CC(=O)c1ccccn1,inactive,inactive,inactive,inactive,inactive,inactive,inactive,inactive,inactive,inactive,inactive,inactive,inactive,inactive,inactive,inactive,–,inactive,inactive,inactive
Cc1ccc(C(C)C)c(O)c1,inactive,inactive,inactive,inactive,inactive,inactive,inactive,inactive,inactive,inactive,inactive,inactive,inactive,inactive,inactive,inactive,inactive,–,inactive,inactive
CCOCCO,inactive,inactive,inactive,inactive,inactive,inactive,inactive,inactive,inactive,inactive,inactive,inactive,inactive,inactive,inactive,inactive,inactive,inactive,inactive,inactive
CCCCCCCC(=O)OC,inactive,inactive,inactive,inactive,inactive,inactive,inactive,inactive,inactive,inactive,inactive,inactive,inactive,inactive,inactive,–,inactive,inactive and 61.1 µM (active),inactive,inactive
CCCCC(CC)COC(=O)c1ccc(N(C)C)cc1 (stereo not given),inactive,30.8 µM (active) and 54.5 µM (active) and inactive,inactive,inactive,inactive,inactive,inactive,inactive,inactive,inactive,inactive,inactive,inactive,inactive,inactive,inactive,inactive,inactive,inactive,–
